Results: PubChem BioAssay (NCATS)
Where “and” joins values, the source holds several entries; their conditions need not be identical. Equal values may be shown once. Results filed as inconclusive are left out. Unmarked numbers belong to inactive results. Calls of active or inactive are those of the source. Calls follow the shape of the dose curve; as a rule, active = well fitted curve in the direction sought with a large enough effect; inconclusive = small, poorly fitted or top-dose-only effect, or another doubt; inactive = no such curve, though single readings can be large; an effect the other way counts as inactive or inconclusive.

Experiments:
[1] = Viability qHTS for spleen associated tyrosine kinase inhibitor (SYKi) naive MV4-11 cells (AID 1963823); also: nearly all actives have a fitted effect of over 40% in size
Outline: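 Read-out: CellTiter-Glo luminescence. Exposure: 72 hr, 37 C, 5% CO2, 95% humidity. Cells: MV4-11 without SYK inhibitor history, 500/well, qHTS format.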

[2] = Viability qHTS for spleen associated tyrosine kinase inhibitor (SYKi) drug resistant MV4-11 cells (AID 1963824); also: nearly all actives have a fitted effect of over 35% in size
Outline: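 SYK-inhibitor-resistant MV4-11 AML cells were seeded at 500 per well onto compound and cultured 72 hours (37 °C, 5% CO2). CellTiter-Glo was then added, and after 10 min at room temperature, luminescence gave viability.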

[3] = Quantitative highthroughput screen to assess conditional lethalithy of NOMO1 cells grown in RPMI1640 with untreated serum (RPMI+s) (AID 1963876); also: nearly all actives have a fitted effect of over 35% in size;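 as to Viability: 100% = DMSO wells and 0% = empty wells without cells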
Outline: (§1)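 Each medium arm—HPLM with 10% dialyzed FBS, or RPMI1640 with 5 mM glucose and 10% untreated or dialyzed FBS—was screened against an 11-point, 3-fold compound titration for 48 h at 37 °C, with CellTiter-Glo luminescence as endpoint.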

[4] = Quantitative highthroughput screen to assess conditional lethalithy of P12 Ichikawa cells grown in Human Plasma-Like Medium with dialyzed fetal bovine serum (HPLM+ds) (AID 1963879); settings: Potency: viability; also: nearly all actives have a fitted effect of over 35% in size; as to Viability: series mostly up to about 46 µM
Outline: as §1

[5] = Quantitative highthroughput screen to assess conditional lethalithy of P12 Ichikawa cells grown in RPMI1640 with dialyzed fetal bovine serum (RPMI+ds) (AID 1963880); settings: Potency: P12-Ichikawa viability; also: nearly all actives have a fitted effect of over 35% in size;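 as to Viability: 100% = DMSO wells and 0% = empty wells on each plate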
Outline: as §1

[6] = Quantitative highthroughput screen to assess conditional lethalithy of P12 Ichikawa cells grown in RPMI1640 with untreated serum (RPMI+s) (AID 1963881); settings: Potency: viability; also: nearly all actives have a fitted effect of over 35% in size;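 as to Viability: series mostly up to about 46 µM; 100% = DMSO wells and 0% = empty wells without cells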
Outline: as §1

[7] = Quantitative highthroughput screen to assess conditional lethalithy of SEM cells grown in RPMI1640 with unreated serum (RPMI+s) (AID 1963883); also: nearly all actives have a fitted effect of over 35% in size;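 as to Viability: 100% = DMSO wells and 0% = empty wells without cells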
Outline: as §1

[8] = Quantitative highthroughput screen to assess conditional lethalithy of SEM cells grown in RPMI1640 with dialyzed fetal bovine serum (RPMI+ds) (AID 1963884); also: nearly all actives have a fitted effect of over 35% in size;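 as to Viability: series mostly up to about 46 µM; 100% = DMSO control wells and 0% = empty wells without cells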
Outline: as §1

[9] = Cellular viability qHTS for adrenocortical cancer (ACC) cell line SW-13 (AID 1963989); settings: SW-13 ACC cells viability, CellTiter-Glo, 48 h; activity (max response): stronger effect = lower value; also: nearly all actives have a fitted effect of over 65% in size;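 as to activity (max response): cells grown in serum-free medium with ITS supplement; % is scaled to controls: 0 for no effect and ±100 for the full control effect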
Outline: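 Luminescent ATP read-out (CellTiter-Glo, 20 min at room temperature) measured metabolically competent SW-13 cells after 48 h compound treatment. Final concentrations spanned up to 46 uM; bortezomib served as positive control.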

[10] = Quantitative highthroughput screen to assess conditional lethalithy of NOMO1 cells grown in RPMI1640 with dialyzed fetal bovine serum (RPMI+ds) (AID 1963877); also: nearly all actives have a fitted effect of over 30% in size;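 as to Viability: series mostly up to about 46 µM; 100% = DMSO control wells and 0% = empty wells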
Outline: as §1

[11] = Quantitative highthroughput screen to assess conditional lethalithy of NOMO1 cells grown in Human Plasma-Like Medium with dialyzed fetal bovine serum (HPLM+ds) (AID 1963878); also: nearly all actives have a fitted effect of over 35% in size;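 as to Viability: 100% = DMSO wells and 0% = empty wells on each plate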
Outline: as §1

[12] = Quantitative highthroughput screen to assess conditional lethalithy of SEM cells grown in Human Plasma-Like Medium with dialyzed fetal bovine serum (HPLM+ds) (AID 1963882); also: nearly all actives have a fitted effect of over 35% in size; as to Viability: series mostly up to about 46 µM
Outline: as §1

[13] = Cellular viability qHTS for adrenocortical cancer (ACC) cell line NCI-H295R (AID 1963990); also: nearly all actives have a fitted effect of over 60% in size
Outline: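 IC50 and maximal efficacy derive from four-parameter logistic modelling of titration curves, with reads scaled between DMSO-only wells (0%) and doxorubicin hydrochloride (100% inhibition). Compounds spanned up to 46 uM over 48 h.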
Potency is read from the fitted curve at half-maximal effect.

SMILES | Potency [1] | Potency [2] | Potency [3] | Potency [4] | Potency [5] | Potency [6] | Potency [7] | Potency [8] | activity (max response) [9] | Potency [10] | Potency [11] | Potency [12] | Potency [13] | Potency [9]
NC(N)=NC(=O)c1nc(Cl)c(N)nc1N | 5.39 µM (active) and 841 nM (active) | 12.1 µM (active) and 668 nM (active) | 935 nM (active) | 4690 nM (active) | 13200 nM (active) | 4690 nM (active) | inactive | inactive | -8.19% and -7.03% | – | – | – | – | –
Cc1noc(NS(=O)(=O)c2ccc(N)cc2)c1C | inactive | inactive | – | inactive | inactive | inactive | inactive | inactive | -8.37% | inactive | inactive | inactive | – | –
CNc1nccc(-c2cccnc2Oc2cc(C(=O)Nc3cccc(C(F)(F)F)c3)ccc2C)n1 | 517 nM (active) and 1.18 µM (active) | 1.3 µM (active) and 2.09 µM (active) | inactive | inactive | inactive | – | – | inactive | – | – | – | inactive | – | –
CC(=O)O[C@H]1C(=O)[C@@]2(C)C([C@H](OC(=O)c3ccccc3)[C@]3(O)C[C@H](OC(=O)[C@H](O)[C@@H](NC(=O)c4ccccc4)c4ccccc4)C(C)=C1C3(C)C)[C@]1(OC(C)=O)CO[C@@H]1C[C@@H]2O (some centres undefined) | 5.1 nM (active) and 8.3 nM (active) | 3.6 nM (active) and 7.4 nM (active) | 1.3 nM (active) | – | – | – | – | – | – | – | – | – | 100 nM (active) | –
Cc1cccc(-c2[nH]c(C(C)(C)C)nc2-c2ccc3nccnc3c2)n1 | 20.9 µM (active) and 3.26 µM (active) | 18.6 µM (active) and 1.3 µM (active) | inactive | – | inactive | – | – | – | – | – | – | 23500 nM (active) | inactive | –
CCC[C@H](N[C@@H](C)C(=O)N1[C@@H]2CCCC[C@H]2C[C@H]1C(=O)O)C(=O)OCC | inactive | inactive | 13200 nM (active) | inactive | – | – | inactive | inactive | 2.75% | – | – | inactive | inactive | –
O=C(O)Cn1nnc(-c2cc(N3CCC(Oc4cc(F)ccc4Br)CC3)no2)n1 | inactive | 103 nM (active) | 1050 nM (active) | 9350 nM (active) | 11800 nM (active) | 9350 nM (active) | inactive | inactive | – | – | – | – | inactive | –
O=C(Nc1ncc(SCCN2CCCC2)s1)[C@]1(c2ccc(S(=O)(=O)C3CC3)cc2)C[C@@H]1C1CCCCC1 | 2.59 µM (active) | 2590 nM (active) | – | – | – | – | – | – | – | 23500 nM (active) | 18700 nM (active) | – | – | –
OCCCNc1cc(-c2ccnc(Nc3cccc(Cl)c3)n2)ccn1 | 82 nM (active) and 83.3 nM (active) | 58 nM (active) and 66.1 nM (active) | – | 662 nM (active) | 469 nM (active) | 526 nM (active) | 235 nM (active) | 209 nM (active) | – | 209 nM (active) | 235 nM (active) | 166 nM (active) | – | 447 nM (active)
CCOc1ccc(Nc2nc(-c3c(C)nc4ccccn34)cs2)cc1 | 41.1 nM (active) and 33.2 nM (active) | 41.1 nM (active) and 29.5 nM (active) | 83.3 nM (active) | 46.9 nM (active) | – | 59 nM (active) | 46.9 nM (active) | 105 nM (active) | – | – | – | – | 708 nM (active) | –
COc1cc2nccc(Oc3ccc(NC(=O)Nc4ccc(F)cc4F)c(F)c3)c2cc1OC | 0.0231 µM (active) | 51.7 nM (active) | inactive | 23500 nM (active) | – | – | 209 nM (active) | – | -11.6% | – | – | 10.5 nM (active) | – | –
NC1(C(=O)N[C@@H](CCO)c2ccc(Cl)cc2)CCN(c2ncnc3[nH]ccc23)CC1 | 0.461 µM (active) | 651 nM (active) | 10500 nM (active) | – | – | – | 3320 nM (active) | 2640 nM (active) | -21.3% | – | – | – | 5620 nM (active) | –
CCCc1cc(=O)[nH]c(=S)[nH]1 | inactive | inactive | 9350 nM (active) | 10500 nM (active) | 16600 nM (active) | 14800 nM (active) | – | – | 3.86% and 14.9% | – | – | – | inactive | –
O=C(NCC1CCCCN1)c1cc(OCC(F)(F)F)ccc1OCC(F)(F)F (centres undefined) | inactive | inactive | 332 nM (active) | 1870 nM (active) | 2960 nM (active) | 1660 nM (active) | – | inactive | -4.23% | – | – | – | – | –
CCc1nc(N)nc(N)c1-c1ccc(Cl)cc1 | 3.76 µM (active) | 3.76 µM (active) and 2.63 µM (active) | inactive | 1870 nM (active) | – | – | – | – | – | – | – | – | 2.59 µM (active) and 1.78 µM (active) | 1.46 µM (active) and 3.98 µM (active)
